Bioassay records as filed in PubChem.
KCNH2 WT inh = KCNH2 (human, wildtype) channel inhibition | Q12809 | U2OS, BacMam KCNH2, thallium flux FluxOr; active compounds read low | activity change, % at 1.84 µM | AID 720551 | 340,000 tested, 0.37% active;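 active = maximum activity change below -70%; inconclusive = maximum activity change between -70% and -50%; inactive = maximum activity change above -50%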; also: % is scaled to controls: 0 for no effect and ±100 for the full control effect
Target sequence (Q12809 whole entry, looked up): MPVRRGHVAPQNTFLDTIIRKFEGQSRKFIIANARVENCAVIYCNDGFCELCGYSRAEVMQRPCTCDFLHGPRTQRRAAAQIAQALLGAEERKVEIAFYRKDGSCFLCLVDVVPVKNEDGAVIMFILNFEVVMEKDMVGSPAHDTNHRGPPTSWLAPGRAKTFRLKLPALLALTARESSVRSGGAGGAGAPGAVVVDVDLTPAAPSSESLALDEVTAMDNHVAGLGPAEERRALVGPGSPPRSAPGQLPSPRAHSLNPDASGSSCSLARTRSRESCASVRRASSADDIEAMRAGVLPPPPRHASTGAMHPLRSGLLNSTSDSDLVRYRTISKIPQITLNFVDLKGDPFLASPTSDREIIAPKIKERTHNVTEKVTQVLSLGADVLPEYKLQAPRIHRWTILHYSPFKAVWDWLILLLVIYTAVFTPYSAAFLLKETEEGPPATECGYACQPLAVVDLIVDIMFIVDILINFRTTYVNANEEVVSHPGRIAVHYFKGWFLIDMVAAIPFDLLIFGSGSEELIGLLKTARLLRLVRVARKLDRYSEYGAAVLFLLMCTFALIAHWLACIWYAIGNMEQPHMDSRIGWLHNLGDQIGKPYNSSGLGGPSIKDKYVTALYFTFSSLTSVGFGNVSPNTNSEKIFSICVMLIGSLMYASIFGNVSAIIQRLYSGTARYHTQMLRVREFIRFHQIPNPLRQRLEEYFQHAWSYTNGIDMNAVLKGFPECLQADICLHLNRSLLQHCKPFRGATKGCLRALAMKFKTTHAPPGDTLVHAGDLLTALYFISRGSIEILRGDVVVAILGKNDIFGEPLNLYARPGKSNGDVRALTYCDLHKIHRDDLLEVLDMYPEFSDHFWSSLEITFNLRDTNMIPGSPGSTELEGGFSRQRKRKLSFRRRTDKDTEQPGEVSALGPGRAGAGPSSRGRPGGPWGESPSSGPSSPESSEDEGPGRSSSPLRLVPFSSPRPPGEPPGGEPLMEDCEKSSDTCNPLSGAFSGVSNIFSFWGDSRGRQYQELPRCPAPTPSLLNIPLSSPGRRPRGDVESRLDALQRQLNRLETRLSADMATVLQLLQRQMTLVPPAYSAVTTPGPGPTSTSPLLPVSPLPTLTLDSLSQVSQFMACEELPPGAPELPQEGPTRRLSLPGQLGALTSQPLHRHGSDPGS
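U2OS cells transduced with wild-type KCNH2 virus are loaded with FluxOr dye for 45 min, and thallium flux is measured in kinetic reads before and after stimulation buffer. Rate constants are normalized to DMSO controls.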
ClpP mod = qHTS Assay for Activators of ClpP; purified B. subtilis ClpP, FRET peptide cleavage, 20 min; Potency, µM (doses to about 57.5 µM), inactives show top-dose activity change, negative = active; 340,000 tested, 1.9% active; AID 651965, 2013; active = well fitted falling curve with a large enough effect; inconclusive = small, poorly fitted or top-dose-only effect; inactive = no such curve, though single readings can be large or run the other way; also: potency is read from the fitted curve at half-maximal effect; the source files actives as falling curves though it sought activators and does not explain the sign; nearly all actives have a fitted effect of over 65% in size
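Purified B. subtilis ClpP, 10 microg/mL final in Tris/HCl pH8 with KCl, BSA, glycerol and Tween-20, cleaved an Abz/nitrotyrosine-quenched decapeptide. Fluorescence (ex 320, em 430) was read at 0 and 20 min at room temperature. Delta was normalized to 5.8 microM ADEP and DMSO/no-enzyme controls.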
KCNH2 3.1 block = KCNH2 3.1 (human) potassium channel inhibition; AID 720553; 340,000 tested, 0.95% active; activity change, % (tested at about 1.8 µM); U2OS KCNH2 3.1, thallium flux FluxOr; active compounds read low;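 active = maximum activity change below -70%; inconclusive = maximum activity change from -70% to -50%; inactive = maximum activity change above -50%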;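 also: thallium influx rate constant from kinetic fluorescence after stimulation buffer; % is scaled to controls: 0 for no effect and ±100 for the full control effect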
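FluxOr-based Tl+ influx in U2OS cells transduced with KCNH2 3.1 virus; rate constants normalized to DMSO controls.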
LDHA block = blocks human lactate dehydrogenase A. 480,000 tested, 0.15% active. purified LDHA, NADH/diaphorase-resazurin fluorescence; active compounds read low. P00338. activity change, % (values are at about 110 or 230 µM); in the data active = activity change below about -30%; inconclusive = mostly about -25% to -30%;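 also: plate controls were DMSO wells for no effect and wells without enzyme for full effect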
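Human LDH5 (2 nM) was incubated with 0.06 mM NADH and 0.2 mM pyruvate for 5 min at room temperature in Tris pH 7.4. Remaining NADH was coupled through diaphorase/resazurin, and resorufin fluorescence was read at 0 and 20 min.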
BCR signal inh = inhibitors of chronic active B-cell receptor signaling. ABC-DLBCL IkBa-CBG/CBR reporter, luminescence ratio, 4 h. Potency, µM (series often up to 46.1 µM), without a hit: at the highest dose activity change, negative = inhibition, usual class: inhibitors. 340,000 tested, 0.05% active. AID 493014; active = well fitted inhibition curve with a large enough effect in the signal ratio, with a control signal flat, not every such curve was filed as active; inconclusive = small, poorly fitted or top-dose-only effect, or effect the other way, or a change in a side signal; the % refers to the signal ratio;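 also: potency is read from the fitted curve at half-maximal effect; plate controls were basal doxycycline-induced cells for no effect and cells given 10 µM MG132 for full effect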
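TMD8 human ABC-DLBCL cells with doxycycline-inducible IκBα–green luciferase fusion and unfused red luciferase, in 0.5% FBS medium; compounds up to 46 uM, 4 h at 37C. Green/red luminescence ratio, filter-overlap corrected, fitted to concentration-response curves.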
ALOX12 inh = inhibitors of human 12S-lipoxygenase ALOX12 | P18054 | purified 12hLO, xylenol orange hydroperoxide absorbance | Potency, µM (highest dose often 108 µM), inactives show at the top dose activity change, negative = inhibition, hits mostly inhibitors | 580,000 tested, 1.1% active; active = well fitted inhibition curve with a large enough effect; inconclusive = small, poorly fitted or top-dose-only effect, or another doubt; inactive = no such curve, though single readings can be large or run the other way; also: potency is read from the fitted curve at half-maximal effect; % is scaled to controls: 0 for no effect and ±100 for the full control effect
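Purified human 12hLO (150 nM final) in 25 mM Hepes, 0.01% Triton X-100, pH 7.0 was preincubated 15 min at room temperature with compound. Then 40 uM arachidonic acid was added, 30 min. Hydroperoxide was read by Fe-XO absorbance ratio 573/405 nm.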
Active calls of the source: *; i = inactive; ? = inconclusive; / = not tested or not shown; ! = not confirmed by another sample; [ ] = remark or other dose. Shown are actives, neighbours in structure and some others; about 3% of the full set was active somewhere.

SMILES | KCNH2 WT inh | ClpP mod | KCNH2 3.1 block | LDHA block | BCR signal inh | ALOX12 inh
O=C1CC(=C(c2ccccc2)c2ccccc2)C(=O)N1CCCCN1CCN(c2cccc(Cl)c2)CC1 | -75* | 1% | -74* | 3 | 8% | -27%
O=C(/C=C/c1ccco1)N(Cc1cccs1)C1CC1 | / | / | / | 3 | / | 35µM*
O=C(Nc1cccc(-c2nc3ccccc3[nH]2)c1)c1cccc(NC(=O)c2ccco2)c1 | 5 | ? | 0 | -14 | ? | ?
O=C(COc1cccc(F)c1)N1c2ccccc2Sc2ccccc21 | 15 | 1% | -6 | 0 | -8% | /
CCCOc1ccc(CCc2n[nH]c(=S)n2-c2ccccc2)cc1 | -3 | 0% | -74* | -4 | 0% | ?
O=C(NC1CCCC(C(F)(F)F)C1)c1cc2c(F)cccc2s1 (stereo not given) | / | / | / | 11 | / | ?
NC(=S)N/N=C1\c2ccccc2-c2c(C(=O)O)cccc21 | -14 | -1% | 8 | -3 | 3% | 32µM*
COc1ccc(-c2nc(SCC(=O)Nc3ccc4c(c3)OCCO4)c(-c3ccc(F)cc3)[nH]2)cc1 | / | -5% | / | -12 | / | 0%
CNC(=O)Cn1c(CO)cnc1SCc1ccc(Br)cc1 | / | / | / | 4 | / | -5%
CC(C)CNC(=O)c1ccc2c(c1)NC(C)(CNc1ccccc1)CO2 (stereo not given) | / | / | / | / | / | -11%[176 µM]
COc1ccc(C(=O)OCC(=O)NC(C)CCc2ccccc2)cc1 (stereo not given) | -6 | -2% | 3 | -1 | -1% | -11%
O=C(c1cnc2ccc(Cl)cc2c1Cl)N1CCOCC1 | -12 | 0% | -11 | 1 | 6% | ?
O=C(CCC1CCCC1)NCc1cccnc1 | / | / | / | -2 | / | 1%
COc1ccc(NC(=O)CN2CCc3ccccc3C2)c(OC)c1 | -247* | / | 0 | 2 | -3% | ?
S=C(NCCc1c[nH]c2ccccc12)Nc1ccc(Br)cc1 | / | / | / | -2 | / | 32µM*
O=C(NC(=S)NCc1ccccc1)c1ccc2c(c1)OCO2 | -4 | 2% | -10 | -2 | 15% | 16µM*
CC(C)=C1C(=O)NN(c2ccc(F)c(Cl)c2)C1=O | -13 | -3% | 19 | -3 | -2% | 10µM*
CCc1noc(CS(=O)(=O)Cc2cc(C)ccc2C)n1 | / | / | / | -9 | / | -12%
COc1cc(CN2CCCC(C)C2)ccc1OCc1ccccc1 (stereo not given) | 31 | -2% | -85* | -10 | 1% | 0%
CCOC(=O)C1=C(C)Nc2nc3ccccc3n2C1c1ccccc1 (stereo not given) | 0 | 35µM* | 3 | -1 | -1% | 15%
O=C(CCn1ccc2ccc(Cl)cc21)Nc1ccc2c(c1)C(=O)N1CCC[C@H]1C(=O)N2 | / | / | / | / | / | 4%
CCNCCNC(=O)c1c(O)c2cccc3c2n(c1=O)CCC3 | -179* | -14% | 8 | 9 | ? | -15%
C[N+](CCOCc1ccccc1)(CCOCc1ccccc1)CCOCc1ccccc1 | / | / | / | 1 | / | 18µM*
O=C(CCC1NC(=O)N(CCc2c[nH]c3ccc(F)cc23)C1=O)Nc1ccccc1 (stereo not given) | / | / | / | 3 | / | -15%
COc1ccc(N2CCN(CCCn3c(=S)[nH]c4ccccc4c3=O)CC2)cc1 | -118* | 0% | -80* | 3 | 1% | 0%
SMILES | KCNH2 WT inh | ClpP mod | KCNH2 3.1 block | LDHA block | BCR signal inh | ALOX12 inh
Cc1ccc(S(=O)(=O)N2CCN(c3nc4ccccc4nc3-n3nc(C)cc3C)CC2)cc1 | -12 | ? | -6 | 3 | -2% | ?
COc1cc(OC)cc(C(=O)/C(=C\c2ccco2)c2nc3ccccc3o2)c1 | / | / | / | 10 | / | 40µM*
N#Cc1nc(-c2ccc(F)cc2)oc1N1CCN(Cc2ccccc2)CC1 | / | / | / | -34* | / | ?
O=S(=O)(NCc1ccc(N2CCOCC2)nc1)c1cc(C(F)(F)F)cc(C(F)(F)F)c1 | / | / | / | 8 | / | 7.1µM*
N#Cc1ccc(-c2nc3ccc(Cl)cn3c2Cc2cccc(Cl)c2)cc1 | / | 5% | / | -4 | / | 35µM*
COc1ccc(CNc2ncc(-c3ccccc3)n2C)cc1 | 7 | -26% | -3 | -21 | 0% | ?
FC(F)Sc1ccc(NC(=S)NCCC2=CCCCC2)cc1 | / | / | / | -1 | / | 18µM*
CCN(CC)C(=O)CSC1=Nc2ccccc2C2=NC(c3ccccc3)C(=O)N12 (stereo not given) | 7 | 16µM* | -9 | 4 | 14% | -20%
CCOC(=O)C1CCN(C(=O)c2cc3cc4cc(OC)ccc4nc3o2)CC1 | 3 | 18µM* | -7 | 0 | ? | -19%
COc1ccc(-c2ccc3c(c2)S(=O)(=O)c2cccc(C(=O)NC4CCCC4)c2C3=O)cc1OC | 6 | 1% | 15 | -5 | 1% | -22%
CCN1CCC(N(C(=O)c2ccc3ccccc3n2)C2CC2)CC1 | / | / | / | 6 | / | 11%
CC1(NC(=O)C2CC2)CN(Cc2nc(-c3ccccc3OCc3ccccc3)cs2)C1 | / | / | / | / | / | 0%[176 µM]
O=C(NCCCN1CCOCC1)c1ccccc1N1C(=O)[C@@H]2Cc3c([nH]c4ccccc34)C(c3cccc(Cl)c3)N2C1=O (stereo not given in full) | ? | 0% | -77* | 3 | 6% | -29%
O=C(Nc1ccccc1)c1ccccc1NC(=O)[C@H]1CCCC[C@H]1C(=O)O | -4 | 0% | 5 | -5 | 0% | -3%
O=C(COc1ccc2c(c1)C(=O)CC1(CCCCC1)O2)NCc1ccccn1 | -1 | 25µM* | -17 | -3 | 0% | 5%
CCC(=O)N1CCN(c2oc(/C=C/c3ccccc3)nc2C#N)CC1 | / | / | / | -4 | / | ?
CCOC(=O)COc1ccc2c3c(c(=O)oc2c1C)CCC3 | -1 | 13µM* | 3 | -1 | 0% | 0%
CCSc1nc2n(n1)C(c1ccc(O)c(OC)c1)C1=C(CC(C)(C)CC1=O)N2 (stereo not given) | / | / | / | 4 | / | 23%
COc1cccc2sc(NC(=O)CSc3nncn3-c3ccc(C)cc3)nc12 | / | / | / | -9 | / | ?
Cc1ccc(Cl)cc1NC(=O)c1ccc(NC(=O)N2CCSc3ncccc32)cc1 | / | 32µM* | / | -4 | / | -27%
O=C1c2cc3ccccc3c(-c3ccccc3)c2C(=O)N1c1ccccn1 | 0 | 32µM* | -1 | -1 | ? | -20%
Cc1cc(CC(C)CC(C)(C)C)n(O)c(=O)c1 (stereo not given) | / | 0% | / | -3 | / | /
Clc1ccc(SCc2cn3cccnc3n2)cc1 | -10 | 0% | 14 | -4 | ? | -11%
Cc1ccc(NC(=O)CCC(=O)O)cc1F | 2 | -1% | 1 | -4 | 12% | -4%
COc1ccccc1N1CCN(C(c2ccc(F)cc2)c2nnnn2C(C)C)CC1 (stereo not given) | 12 | 18µM* | -15 | -5 | 1% | 0%
CCCCN(Cc1cc2cc(OC)ccc2[nH]c1=O)C(=O)c1ccco1 | -2 | 32µM* | 2 | 4 | -12% | ?
